Data on 23 molecules can be found in the supplement of paper PMC12808144.

The test system of assay [1] is NHEM-hTERT. In words: cell viability relative to DMSO control (fraction of DMSO control); higher = less cytotoxic, active = 0.5 or less. The note with it: 1 µM; 120 h. A digest of the protocol: (§1)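 The screen used 384-well plates acoustically pre-spotted with 315 approved anti-cancer drugs from TargetMol, each at 1 µM in duplicate. Into each well went 40 µl of cells, 2500 NHEM-hTERT immortalized melanocytes or 1500 of patient-derived Mel-DCC-11 or its resistant subline Mel-DCC-11-R, and plates were kept 120 h, with the subline also tested alongside 8 µM of its selecting drug. Readout was by ATPlite 1step luminescence. Viability values were normalised to vehicle-treated controls and averaged between duplicates.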

The subject of assay [2] is Mel-DCC-11-R. As to the kind of experiment: cell viability relative to DMSO control (fraction of DMSO control); higher = less cytotoxic, active = 0.8 or less. The note with it: 1 µM, 120 h. A digest of the protocol:
as §1

A number with no mark means an inactive call.

On to `COc1cccc2c1C(=O)c1c(O)c3c(c(O)c1C2=O)C[C@@](O)(C(=O)CO)C[C@@H]3O[C@H]1C[C@H](N)[C@@H](O)[C@H](C)O1.Cl` [Epirubicin hydrochloride], for which, in assay [1], the cell viability was 0.647.

For the molecule `Nc1nc(F)nc2c1ncn2[C@@H]1O[C@H](COP(=O)(O)O)[C@@H](O)[C@@H]1O` [Fludarabine Phosphate], the results for the cell viability in assay [1], in assay [2] (vemurafenib co-treatment 0 µM) and in assay [2] (vemurafenib co-treatment 8 µM) were 1.2, 1.07 and 1.16, respectively.

For the molecule `COC(=O)N[C@@H](C)CNc1nccc(-c2cn(C(C)C)nc2-c2cc(Cl)cc(NS(C)(=O)=O)c2F)n1` [Encorafenib], the cell viability in assay [1] is 0.972; in assay [2] (vemurafenib co-treatment 0 µM), 0.802; in assay [2] (vemurafenib co-treatment 8 µM), 0.74 (active).

As for `COc1cc([C@@H]2c3cc4c(cc3[C@@H](O[C@@H]3O[C@@H]5CO[C@@H](C)O[C@H]5[C@H](O)[C@H]3O)C3COC(=O)C32)OCO4)cc(OC)c1O` (stereo not given in full) [Etoposide], the figures for the cell viability in assay [1], in assay [2] (vemurafenib co-treatment 0 µM) and in assay [2] (vemurafenib co-treatment 8 µM) were 0.798, 1.26 and 0.859, respectively.

As for `CCOC(=O)c1ccc(C#Cc2ccc3c(c2)C(C)(C)CCS3)nc1` [Tazarotene], the cell viability in assay [1] was 1.16; in assay [2] (vemurafenib co-treatment 0 µM), 1.09; in assay [2] (vemurafenib co-treatment 8 µM) it was 1.23.

For `Cc1cc(Nc2cc(N3CCN(C)CC3)nc(Sc3ccc(NC(=O)C4CC4)cc3)n2)n[nH]1` [Tozasertib], the cell viability in assay [1] was 0.841; in assay [2] (vemurafenib co-treatment 0 µM) it was 1.14; in assay [2] (vemurafenib co-treatment 8 µM) it was 0.752 (active).

Turning to `CS(=O)(=O)O.Cc1ccc(NC(=O)c2ccc(CN3CCN(C)CC3)cc2)cc1Nc1nccc(-c2cccnc2)n1` [Imatinib Mesylate], the cell viability in assay [1] is 0.965; in assay [2] (vemurafenib co-treatment 0 µM), 0.94; in assay [2] (vemurafenib co-treatment 8 µM) it was 1.1.

For the molecule `CC(C)(C#N)c1cc(Cn2cncn2)cc(C(C)(C)C#N)c1` [Anastrozole], the results for the cell viability in assay [1], in assay [2] (vemurafenib co-treatment 0 µM) and in assay [2] (vemurafenib co-treatment 8 µM) were 1.02, 1 and 1.01, respectively.

`CC(C)C[C@@H](NC(=O)[C@H](O)[C@@H](N)Cc1ccccc1)C(=O)O.Cl` [Bestatin hydrochloride]: the cell viability was 1.08 in assay [1], 0.993 in assay [2] (vemurafenib co-treatment 0 µM) and 1.14 in assay [2] (vemurafenib co-treatment 8 µM).

With `COC(=O)[C@]12CCC(C)(C)C[C@H]1[C@H]1C(=O)C=C3[C@@]4(C)C=C(C#N)C(=O)C(C)(C)[C@@H]4CC[C@@]3(C)[C@]1(C)CC2` [Bardoxolone Methyl], the results for the cell viability in assay [1], in assay [2] (vemurafenib co-treatment 0 µM) and in assay [2] (vemurafenib co-treatment 8 µM) were 0.0925 (active), 0.833 and 0.578 (active), respectively.

`CCN(CC)C(=S)SSC(=S)N(CC)CC` [Disulfiram]: the results for the cell viability in assay [1], in assay [2] (vemurafenib co-treatment 0 µM) and in assay [2] (vemurafenib co-treatment 8 µM) were 1.05, 0.442 (active) and 0.108 (active), respectively.

With `Nc1nc(Cl)nc2c1ncn2[C@H]1C[C@H](O)[C@@H](CO)O1` [Cladribine], the cell viability in assay [1] is 0.592.

For the molecule `COc1c(OCCCN2CCOCC2)ccc2c1N=C(NC(=O)c1cnc(N)nc1)N1CCN=C21` [Copanlisib], the cell viability in assay [1] is 0.829; in assay [2] (vemurafenib co-treatment 0 µM) it was 0.671 (active); in assay [2] (vemurafenib co-treatment 8 µM), 0.254 (active).

As to `Nc1ccn([C@@H]2O[C@H](CO)[C@@H](O)[C@@H]2O)c(=O)n1` [Cytarabine], in assay [1], the cell viability is 0.886.

On to `N.N.O=C([O-])C1(C(=O)[O-])CCC1.[Pt+2]` [Carboplatin], for which the cell viability in assay [1] was 1.05.

With `Nc1ncn([C@@H]2O[C@H](CO)[C@@H](O)[C@H]2O)c(=O)n1` [Mylosar], the cell viability in assay [1] was 0.874; in assay [2] (vemurafenib co-treatment 0 µM), 0.927; in assay [2] (vemurafenib co-treatment 8 µM) it was 0.745 (active).

Turning to `C#Cc1cccc(Nc2ncnc3cc(OCCOC)c(OCCOC)cc23)c1` [Erlotinib], the cell viability in assay [1] was 1.02.

In the case of `NC(=O)c1ncn([C@@H]2O[C@H](CO)[C@@H](O)[C@H]2O)c1N` [AICAR (Acadesine)], in assay [1], the cell viability is 1.06.

Take `COc1cc(N2CCC(N3CCN(C)CC3)CC2)ccc1Nc1ncc(Cl)c(Nc2ccccc2P(C)(C)=O)n1` [Brigatinib]: the cell viability in assay [1] is 0.91; in assay [2] (vemurafenib co-treatment 0 µM), 1.08; in assay [2] (vemurafenib co-treatment 8 µM) it was 0.867.

Regarding `CN(C)C(=N)N=C(N)N.Cl` [Metformin hydrochloride], the cell viability is 1.07 in assay [1], 0.843 in assay [2] (vemurafenib co-treatment 0 µM) and 1.08 in assay [2] (vemurafenib co-treatment 8 µM).

Regarding `C=C1CC[C@H](O)C/C1=C/C=C1\CCC[C@]2(C)[C@@H]([C@H](C)/C=C/[C@H](C)C(C)C)CC[C@@H]12` [Vitamin D2], in assay [1], the cell viability is 0.998.

Take `CO[C@@]12[C@H](COC(N)=O)C3=C(C(=O)C(C)=C(N)C3=O)N1C[C@@H]1N[C@@H]12` [Mitomycin C]: the results for the cell viability in assay [1], in assay [2] (vemurafenib co-treatment 0 µM) and in assay [2] (vemurafenib co-treatment 8 µM) were 0.685, 1.6 and 0.859, respectively.

Take `COc1ccc2[nH]cc(CCNC(C)=O)c2c1` [Melatonine]: the cell viability in assay [1] was 0.936; in assay [2] (vemurafenib co-treatment 0 µM), 0.786 (active); in assay [2] (vemurafenib co-treatment 8 µM), 0.839.
